Screens: PubChem, The Scripps Research Institute Molecular Screening Center
FBW7 act: activators of human E3 ligase FBW7; actives 0.13% (n = 650,000); AlphaScreen FBW7–phospho-cyclin E peptide binding, activator screen; AID 1259310; normalized activity (activation), % at 26.1 µM; in the data active = normalized activity above about 1.9%;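 note: purified mutant Fbw7 with reduced substrate affinity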
MITF primary: inhibitors of human MITF; O75030; AlphaScreen MITF homodimerization, bead proximity signal; inhibition, % at 2.6 µM; actives 0.91% (n = 650,000); in the data active = inhibition above about 50%;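 note: 0% = vehicle wells with protein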
Target sequence (O75030 whole entry, looked up): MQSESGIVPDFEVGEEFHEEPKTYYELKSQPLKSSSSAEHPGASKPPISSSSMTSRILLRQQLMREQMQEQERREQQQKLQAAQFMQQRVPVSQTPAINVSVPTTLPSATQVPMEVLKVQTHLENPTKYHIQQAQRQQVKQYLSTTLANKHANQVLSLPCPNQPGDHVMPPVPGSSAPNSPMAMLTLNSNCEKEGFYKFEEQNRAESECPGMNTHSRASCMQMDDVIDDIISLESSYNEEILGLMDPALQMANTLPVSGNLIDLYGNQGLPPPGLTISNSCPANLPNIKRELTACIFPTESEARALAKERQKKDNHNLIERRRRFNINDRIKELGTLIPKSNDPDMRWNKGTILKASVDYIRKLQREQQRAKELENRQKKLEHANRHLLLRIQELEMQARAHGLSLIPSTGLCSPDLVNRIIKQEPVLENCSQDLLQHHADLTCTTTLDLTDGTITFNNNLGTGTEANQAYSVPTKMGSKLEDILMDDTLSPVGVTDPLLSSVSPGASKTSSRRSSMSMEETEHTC
GPR151 ag: activates the human receptor GPR151 | PathHunter beta-arrestin GPR151 cells, luminescence | activation, % at 11.2 µM | actives 1% (n = 650,000); in the data active = activation above about 4.9%;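 note: 0% = median of compound wells and 100% = cells with positive control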
TEAD-YAP block: TEAD-YAP interaction inhibition; HEK-TIYL cells, TEAD-Gal4/YAP UAS-luciferase luminescence; inhibition, % at 9.12 µM; actives 1.4% (n = 640,000); AID 1259422; in the data active = inhibition above about 32%;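 note: 0% = median of test compound wells and 100% = reference inhibitor wells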
* = called active by the depositor. In the library only some 3.4% were active in any assay of this set; here they are far more common.

SMILES	FBW7 act	MITF primary	GPR151 ag	TEAD-YAP block
COc1ccc(-c2nc(C(N)=O)c3[nH]c(=O)n(-c4cccc(Cl)c4)c3n2)cc1O	0	7	1	63*
COc1ccccc1CNc1ccc(C(=O)Nc2ccc(C)c(F)c2)cc1[N+](=O)[O-]	0	-2	0	1
CCOC(=O)N1CCc2c(sc(NC(=O)c3ccc(N(C)C)cc3)c2C#N)C1	0	2	-1	49*
COc1ccc(Cl)cc1NC(=O)Cn1nnc(C(=O)NCc2cccs2)c1N	0	-7	0	45*
CC(C)c1cc(=O)[nH]c(-n2nc(C3CC3)cc2NC(=O)C(C)(C)C)n1	-1	3	1	57*
O=C(NC1CCCCCC1)c1ccc2c(c1)OCO2	0	3	-7	44*
c1ccc(-n2cnc3c(NCCN4CCOCC4)nc(Nc4cnccn4)nc32)cc1	0	13	-1	48*
CNC(=O)/C(C#N)=C\c1cc(C)n(-c2ccc(Br)cc2)c1C	0	1	-1	32*
C=CCOC(=O)c1[nH]c2c(c1C)C(=O)CC(c1cccs1)C2 (stereo not drawn)	0	-9	1	49*
CC(NC(=O)NCCC1=CCCCC1)(C(F)(F)F)C(F)(F)F	0	-8	0	-11
COCCNC(=S)NNC(=O)c1ccccc1-n1cccc1	0	20	0	-2
O=C(Nc1ccc(N2CCCC2=O)cc1)c1ccco1	0	-16	-9	59*
COC(=O)C(C)Oc1ccc2c(C)c(Cc3ccccc3)c(=O)oc2c1 (stereo not drawn)	0	-19	0	-6
CC(=O)C1=C(O)C(=O)N(c2nc3ccccc3s2)C1c1ccc(Cl)cc1Cl (stereo not drawn)	0	20	1	66*
COc1ccc(C=C(C(=O)NCc2ccccc2)C(=O)NCc2ccccc2)cc1O	0	8	0	6
CC(CNC(=O)c1ccc2c(c1)CC(c1nc3ccc(-c4ccnc(N)n4)cc3[nH]1)CO2)c1ccccc1 (stereo not drawn)	1.9*	-2	0	41*
Cc1cccc(-n2cc(-c3ccccc3)c3c(NCCCN4CCCC4=O)ncnc32)c1	0	9	0	-10
CCOCCCNC(=O)/C(C#N)=C/c1cc(OC)c(O)c([N+](=O)[O-])c1	0	20	-1	48*
O=[N+]([O-])c1cccc(/C=C/c2ccc3cccc(O)c3n2)c1	0	8	-2	-37
COc1cc2nc(C)n(C(=S)S)c2cc1OC	0	14	0	56*
CN1CCN(c2ccc(-c3ccc4c(-c5cccc(O)c5)[nH]nc4n3)cn2)CC1	0	-5	0	96*
COc1ccc(CN2CCN(Cc3ccc(OC)c(OC)c3)CC2)cc1OC	1	9	0	7
O=C(c1ccccc1)N1CCN(CC2CC=CCC2)CC1 (stereo not drawn)	0	41	-1	-4
COc1ccc(Cl)cc1NC(=O)CNC(=O)c1nn(-c2ccc(OC)c(OC)c2)c(=O)c2ccccc12	0	7	1	21
COc1ccc(CCNc2nc(Cl)ncc2C)cc1	0	13	1	42*
SMILES	FBW7 act	MITF primary	GPR151 ag	TEAD-YAP block
FC(F)(F)c1cccc(CNc2nc(Nc3nccc4ccccc34)nc3c2ncn3-c2ccsc2)c1	0	-3	1	32*
O=C(c1ccc2c(c1)OCCO2)C1CCN(CC(=O)N2CCCCC2)CC1	0	6	0	6
CN(C)CCNc1nc2ccccc2n2c1nc1ccccc12	0	3	1	65*
O=C(Nc1onc2c1CCCC2)c1ccc2c(c1)OCO2	0	6	-9	65*
c1ccc(C2CCC(=NNc3nc4ccccc4[nH]3)CC2)cc1 (stereo not drawn)	0	6	-1	33*
Cc1nc2ccc(NC(=O)c3ccc(S(=O)(=O)N(C)C)cc3)cc2c(=O)n1-c1ccc(Cl)cc1	0	19	0	38*
O=C(NC1CCCCCC1)C1CCC(=O)N1C(=O)OCc1ccccc1 (stereo not drawn)	0	1	3	-9
O=C(c1cc(-c2ccc(O)cc2)on1)N1CCCCC1	0	4	-1	45*
CCOC(=O)c1c(-c2ccc(OCC)cc2)csc1NC(=O)/C=C/C(=O)O	0	16	-1	48*
Cc1[nH]n(-c2ccccc2)c(=O)c1C(=O)c1cccc(F)c1	-1	-9	0	46*
CCCCCNC(CC(=O)Nc1cc(C)ccc1C)C(=O)O (stereo not drawn)	0	1	-1	7
CN=c1scc(-c2ccccc2F)n1/N=C/c1ccc2c(c1)OCO2	0	14	-10	94*
Cc1cc(NC(=O)c2ccccc2)sc1C	0	-5	-8	-37
CCOC(=O)c1c(C)oc2ccc(NS(=O)(=O)c3ccc(OCC)cc3)cc12	0	13	1	54*
COc1ccc(-n2cc(-c3ccccc3)[n+]3c2SCC3)cc1	0	0	0	59*
Cc1ccc(NC(=O)/C=C\C(=O)O)cc1Cl	0	-11	-1	-5
O=C(CSc1nc2ccc(NC(=O)c3ccc(Br)cc3)cc2s1)NCC1CCCO1 (stereo not drawn)	0	-4	0	-4
CCCCOc1cccc(C(=O)Nc2ccc3c(c2)OCCO3)c1	0	7	-1	-21
S=C(NCc1ccncc1)Nc1cccc(Cl)c1	0	-14	1	3
Cc1ccc(C)c(NC(=O)CS/C(NC(=O)c2ccccc2)=C(\C#N)C(CC(=O)c2ccccc2)c2ccccc2Cl)c1 (stereo not drawn)	0	17	0	-1
CCN(C1=C(Cl)C(=O)N(c2ccccc2)C1=O)c1ccccc1	0	7	0	6
Cc1nc(-c2cncc(Br)c2)cc(N2CCN(c3ccccn3)CC2)n1	0	-2	0	4
Oc1cccc(/C=N/NC(=S)Nc2cccnc2)c1O	-1	112*	-2	40*
COc1ccc(-c2cnnc(N/N=C/c3ccc(O)c(OC)c3)n2)cc1	0	10	2	36*
Cc1ccnc(SCc2cc(=O)c(OC(=O)c3cc(Cl)ccc3Cl)co2)n1	0	9	-1	7
SMILES	FBW7 act	MITF primary	GPR151 ag	TEAD-YAP block
O=C(Nc1ccc(-c2cn3ccsc3n2)cc1)c1cccnc1Cl	1	10	-1	46*
O=C(Cc1c[nH]c2ccccc12)Nc1nnc(C2CC2)s1	0	-1	-1	34*
CCC(C)Nc1c([N+](=O)[O-])cc(C(=O)O)cc1[N+](=O)[O-] (stereo not drawn)	0	6	0	3
O=C1CCCN1CCCNc1nc(N2CCCC2CO)nc2c1ncn2-c1ccccc1 (stereo not drawn)	0	5	0	47*
CC(C)(C)c1nn2cnnc2n(/N=C/c2ccccc2I)c1=O	0	-1	2	3
CCOC(=O)c1ccc(NC(=O)CC23CC4CC(CC(C4)C2)C3)cc1	0	10	-1	69*
FC(F)(F)c1ccc(-c2cnnc(N3CCCCCC3)n2)cc1	0	2	0	7
